Source: PubChem (National Center for Advancing Translational Sciences (NCATS))
Rows were chosen to be rich in hits. Some 3.3% of all compounds tested hit in one or more screens of this group.
VACV mCherry inh = qHTS for Stage-Specific Inhibitors of Vaccinia Orthopoxvirus: mCherry Reporter Primary qHTS; 0.63% of 310,000 active; Vaccinia virus mCherry reporter infection, fluorescence; AID 720579, 2013; Potency, µM (series often up to 36.5 µM), hits mostly inhibitors; calls by dose curve; tested in A549 cells; also: nearly all actives have a fitted effect of over 35% in size
VACV Venus inh = qHTS for Stage-Specific Inhibitors of Vaccinia Orthopoxvirus: Venus Reporter Primary qHTS | 0.46% of 330,000 active | Potency, µM (series often up to 36.5 µM), most hits filed as inhibitors | Vaccinia virus Venus reporter expression, fluorescence; calls by dose curve; tested in A549 cells; also: nearly all actives have a fitted effect of over 30% in size
HCV inh = qHTS Assay for Inhibitors of Hepatitis C Virus (HCV); AID 651820, 2012; Huh7.5.1 HCVcc-Cre infection, luciferase reporter, 44 h; Potency, µM (titrated, usually from 41.8 µM), hits mostly inhibitors; 3.4% of 340,000 active; active = well fitted inhibition curve with a large enough effect; inconclusive = small, poorly fitted or top-dose-only effect, or another doubt; inactive = no such curve, though single readings can be large or run the other way
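Cells seeded at 1,000/well and cultured 4 h, then compounds added followed by HCVcc-Cre virus (~0.5 moi). After 44 h further culture, luciferase substrate was added, plates held 15 min at room temperature, and luminescence read for 15 sec.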
Each line names hits and unclear results; the compound was inactive in the other large screens; ! = a repeat was not active.

COc1ccc(N(CC(=O)Nc2ccccc2F)S(=O)(=O)c2ccc(C)c([N+](=O)[O-])c2)cc1	VACV mCherry inh inconclusive, HCV inh inconclusive
CCOC1(c2ccccc2)CC1C(=O)N/N=C/c1cccc([N+](=O)[O-])c1 (stereo not drawn)	HCV inh 11µM (no result: VACV mCherry inh, VACV Venus inh)
CCOc1ccc(OCC)c(Nc2nc3ccc(Cl)cc3n3cnnc23)c1	none (no result: HCV inh)
Cc1c(CCOC(=O)c2ccc(Cl)cc2Cl)sc[n+]1CC(=O)c1ccc(Br)cc1	HCV inh 14.1µM (no result: VACV mCherry inh, VACV Venus inh)
Cc1nc(NC2=NCN(CCc3ccccc3)CN2)nc2ccccc12	none (no result: VACV mCherry inh, VACV Venus inh)
COC(=O)C1CCN(S(=O)(=O)c2c[nH]c(=O)[nH]c2=O)CC1	none (no result: HCV inh)
CCCC[C@@H]1CNCCN1CC1(c2ccccc2)CC1	HCV inh inconclusive
COc1ccc(NC(=O)c2ccc(-c3ccc(F)cc3)o2)cc1OC	none (no result: HCV inh)
COc1cc(OC)cc(-c2c(-c3cccs3)c3cc(-c4ccc(OC)c(OC)c4)ccc3n2C)c1	HCV inh inconclusive
COc1cccc(CNC(=O)c2cnn(-c3ncc4c(n3)-c3ccccc3CCC4)c2C)c1OC	none (no result: HCV inh)
C#CCN(C[C@@H]1[C@@H](OC(=O)NCCCCCC)[C@@H](OC(=O)NCCCCCC)Cn2c(=O)ccc(=O)n21)S(=O)(=O)c1ccc(C)cc1	VACV mCherry inh inconclusive, VACV Venus inh 5.6µM (no result: HCV inh)
Cc1cc(C)n2nc(SCC(=O)c3cc(C)n(-c4cc(C)on4)c3C)nc2n1	VACV Venus inh inconclusive, HCV inh 4.5µM
COC(=O)C1OC(OC2CC[C@]3(C)C(CC[C@@]4(C)[C@@H]3CC=C3[C@@H]5CC(C)(C)CC[C@]5(C(=O)OC5OC(CO)C(O)C(O)C5O)CC[C@]34C)C2(C)C)C(O)C(O)C1O[C@H]1OCC(O)C(O)C1O (stereo partly drawn)	HCV inh 10µM
Cc1cc(C(=O)NCc2cccnc2)n(-c2ccccc2)n1	none
Cc1nnc(N2CCC(C(=O)N3CCCCCC3)CC2)c2nn(-c3ccc(Cl)cc3)c(C)c12	HCV inh 8.91µM (no result: VACV mCherry inh, VACV Venus inh)
O=Cc1ccc2ccc3cccnc3c2n1	HCV inh inconclusive
Cc1cccc2c1-c1sc(C(=O)Nc3cccnc3)cc1CO2	HCV inh 22µM (no result: VACV mCherry inh, VACV Venus inh)
CC(C)N(C(=O)[C@H]1C[C@H](CC(=O)NCCCN(C)C)C(=O)N2CCc3c([nH]c4ccc(Cl)cc34)[C@]12C)C(C)C	HCV inh 10µM
Cc1cccc2cc3c(N)c(C(=O)Nc4ccc(N5CCOCC5)cc4)sc3nc12	HCV inh 4µM
Cc1ccc(NC(=O)Cn2cc3c(n2)CCCC3)cc1Cl	none (no result: HCV inh)
Cc1oc(-c2cccc(Cl)c2)nc1CN1CCC(C(=O)NCCCN2CCN(c3ccc(F)cc3)CC2)CC1	VACV Venus inh inconclusive (no result: HCV inh)
C(=C\c1nc2ccccc2s1)/c1ccc2c(c1)OCO2	VACV mCherry inh inconclusive (no result: HCV inh)
C=CCNC(=O)c1cnn2c1NC(=C)C=C2C	none (no result: HCV inh)
CC(NC(=O)Nc1ccccc1C(F)(F)F)c1c(-n2cccc2)sc2c1CCCC2 (stereo not drawn)	none (no result: HCV inh)
Cc1cc2c(cc1C)N(C(=O)CCl)CC(=O)N2	VACV Venus inh inconclusive (no result: HCV inh)
Cc1ccc(C)c(NC(=O)CN(C)S(=O)(=O)c2cccc3nsnc23)c1	none (no result: HCV inh)
Cc1nc2cccnc2n1-c1cccc(C(=O)NCCN(C)C)c1	none (no result: HCV inh)
CCc1c(N)nc(N)nc1Nc1ccccc1Cl	VACV mCherry inh inconclusive
COc1cc(=O)n2c(c1C(=O)N(C)Cc1cscn1)CCN(C(=O)c1ccc(C)cc1C)CC2	none (no result: HCV inh)
CN(C)CCC(c1ccccc1)c1ccccn1 (stereo not drawn)	HCV inh 5µM!
Cc1ccccc1NC(=O)c1ccc(C)c(S(=O)(=O)Nc2cccnc2)c1	none
CCC(=O)N1CCN(c2nc(-c3ccccc3)c3c(c2C#N)CCCC3)CC1	HCV inh 10µM
CC(C)c1ccc2c(c1)CCC1C(C)(C(N)=O)CCCC21C (stereo not drawn)	none (no result: HCV inh)
C/C(=N/NC(=O)c1ccoc1C)c1cccc(NC(=O)C(F)(F)F)c1	none
COc1ccccc1COCC(O)CN1CCN(S(=O)(=O)c2cccc(F)c2)CC1 (stereo not drawn)	none (no result: VACV mCherry inh, VACV Venus inh)
CCOc1ccc(S(=O)(=O)N2CCCCCC2)cc1	none (no result: VACV mCherry inh, VACV Venus inh)
Cc1ccc2c(c1)ncc[n+]2CC(=O)c1ccc(Cl)cc1Cl	none (no result: HCV inh)
Cc1ccc(Nc2cc(C)nc(-c3ccccc3)n2)cc1	VACV mCherry inh inconclusive, VACV Venus inh inconclusive
Cc1cc(=O)n(C(C)C(=O)N2CCCc3ccccc32)c2c1c(C)nn2-c1ccccc1 (stereo not drawn)	none (no result: HCV inh)
Oc1ccccc1CNCCCNCc1ccccc1O	HCV inh 2.8µM (no result: VACV mCherry inh, VACV Venus inh)
CCOc1ccc2ccccc2c1/C=N/n1cncn1	HCV inh 11µM (no result: VACV mCherry inh, VACV Venus inh)
O=C(N/N=C/c1c(O)ccc2ccccc12)c1cccc(C(F)(F)F)c1	VACV mCherry inh 3.5µM, VACV Venus inh inconclusive, HCV inh inconclusive
COc1ccc(N2CCN(c3oc(-c4ccc(OC)c(OC)c4)nc3C#N)CC2)cc1	none
COc1cccc(OCc2cc(C(=O)NCC3CCCCC3)no2)c1	none (no result: VACV mCherry inh, VACV Venus inh)
CCCN1CCN(C(=O)C2CCN(c3nnc(C)c4c(C)n(-c5ccc(C)cc5)nc34)CC2)CC1	HCV inh 2.24µM (no result: VACV mCherry inh, VACV Venus inh)
Cc1cccnc1NCc1ccc(O)c2ncccc12	VACV mCherry inh 14µM, VACV Venus inh inconclusive, HCV inh 10µM
COc1cc(NC(=O)c2ccc(-c3cccc(F)c3)o2)ccc1NC(=O)c1ccccc1Cl	HCV inh 7.08µM
CCn1c(O)c(N=N)c2ccccc21	none
O=C(C[C@@H]1C/C=C\C[C@@H](Cc2ccc(F)cc2)C(=O)OCCNC1=O)NCCO	none
CC(=O)Nc1ccc(C(=O)NNS(=O)(=O)c2ccc(C)cc2)cc1	none
CCc1ccc(S(=O)(=O)/N=C2\C=C(Nc3ccc(C(=O)O)cc3)C(=O)c3ccccc32)cc1	VACV mCherry inh inconclusive, HCV inh inconclusive
COc1ccc([N+](=O)[O-])cc1NC(=O)CSc1nc(C)cc(C)n1	HCV inh inconclusive
CCCCCOC(=O)CSc1nc2sc3c(c2c(=O)n1-c1ccccc1)CC(C)(CC)OC3 (stereo not drawn)	none (no result: HCV inh)
FC(F)(F)c1nnc2c(Sc3ccccc3)nc3ccc(Cl)cc3n12	HCV inh 11µM (no result: VACV mCherry inh, VACV Venus inh)
COc1ccc(CCNc2cc(C)nc3c(-c4ccccc4)c(C)nn23)cc1OC	HCV inh 11µM
N=C(N)SCc1ccc(Cl)cc1Cl	HCV inh 11µM
COCCN=c1scc(-c2cc(OC)c(OC)c(OC)c2)n1/N=C/c1c(C)[nH]c2ccccc12	VACV mCherry inh inconclusive, VACV Venus inh inconclusive, HCV inh 8.91µM
CN(C)c1ccc(/C=C2\Cc3ccccc3C2=O)cc1	none (no result: HCV inh)
Cc1ccc(NC2=C/C(=N/S(=O)(=O)c3cccs3)c3ccccc3C2=O)cc1	VACV Venus inh inconclusive, HCV inh inconclusive
Cc1cnc(-n2ncc(C(=O)NCCc3ccncc3)c2-c2cccs2)nc1-c1ccc(F)cc1	none (no result: HCV inh)
COc1ccc(CCNC(=O)c2ccc(Cl)c(S(=O)(=O)N(C)c3ccccc3)c2)cc1	VACV Venus inh inconclusive, HCV inh 3.5µM
COCc1cc(C)nc(SCC(=O)Nc2ccccc2C)c1C#N	none
Cc1sc2nc(C(C)C)nc(SCC(=O)N3CCN(C(=O)c4ccco4)CC3)c2c1C	HCV inh 11.2µM
C/C(=N\NC(=S)NC(C)C)c1ccc2c(c1)OCCO2	VACV mCherry inh inconclusive, HCV inh inconclusive
CN(C(=O)CSc1nnc(-c2ccco2)n1Cc1ccccc1)C1CCS(=O)(=O)C1 (stereo not drawn)	none (no result: VACV mCherry inh, VACV Venus inh)
CC(C)(C)OC(=O)N(CCc1ccccc1)Cc1ccc(OCc2cccc(NC(=O)C3CC3)c2)cc1	HCV inh 13µM
